The source made the active and inactive calls. The calls were made as follows: active = hit-call score of the fitted dose curve at least 0.9, where 1 is the maximum; inactive = score below 0.9.

The first test is described as follows: ATG_GRE_CIS: Attagene CIS-FACTORIAL HepG2 Assay for human Glucocorticoid Response Elements (GRE) (AID 2282947). The following applies: HepG2 GRE cis-reporter, Attagene multiplex mRNA; actives raise or lower the signal. In short, it runs like this:
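Cells (HepG2) bearing transfected cis-promoter reporter transcription units were treated with chemical for 24 hours. Reporter mRNA was measured via RT-PCR with capillary electrophoresis, and activity was fitted in both directions relative to DMSO.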
For `O=C1O[C@@H]2[C@@H](O)[C@H](O)O[C@@H]2[C@H]1O`, the outcome was inactive.
For `NCCCN1CCOCC1`, the call was inactive.
The same measure, in the same setting: to `CCCCCCCCCCCCCC(=O)O` belongs “inactive”; to `CCCC(=O)C(C)=O`, “inactive”; to `COC(=O)c1ccc(C)cc1`, “inactive”.
Same read-out and setting: then `CNC(=O)Oc1ccc2c(c1)[C@]1(C)CCN(C)[C@@H]1N2C`, with “inactive”; and `BrC1CCC(Br)C(Br)CCC(Br)C(Br)CCC1Br` (stereo unspecified), with “inactive”; and `CC1CCC(C(C)(C)O)CC1` (stereo unspecified), with “inactive”.
As for `CC1CCC2CC1C2(C)C` (stereo unspecified), the outcome was inactive.
Same read-out and setting: to `CCCC(=O)c1cc(O)c(O)cc1O` belongs “inactive”.
Still for that read-out and setting: to `COC(=O)C1=C(C)NC(C)=C(C(=O)OCCN(C)Cc2ccccc2)C1c1cccc([N+](=O)[O-])c1` (stereo unspecified) belongs “inactive”; to `C[Si](O[Si](C)(C)C)O[Si](C)(C)C`, “inactive”; to `C=CCOC(=O)CCC1CCCCC1`, “inactive”.
The same measure, in the same setting: to `O=Cc1ccc(F)cc1` belongs “inactive”; to `O=C(O)CCCCCCCCCCC(=O)O`, “inactive”.
Turning to `CC(CCO)CCc1ccccc1` (stereo unspecified), the outcome was inactive.
Consider `CC1=CCC2C(C1)C2(C)C` (stereo unspecified), for which the result was inactive.
On the same count and under the same terms, to `COC(C(=O)O)c1ccccc1` (stereo unspecified) belongs “inactive”; to `OCc1cccnc1`, “inactive”.
In the case of `Clc1cccc(Cl)n1`, the outcome was inactive.
The same measure, in the same setting: to `COc1ccc(OC)c(OC)c1` belongs “inactive”; to `CC(C)=CCCC(C)CC=O` (stereo unspecified), “inactive”; to `CC(C)(Oc1ccc(CCNC(=O)c2ccc(Cl)cc2)cc1)C(=O)O`, “inactive”.
On the same count and under the same terms, to `Nc1ccc(F)c([N+](=O)[O-])c1` belongs “inactive”; to `CC(CC(C)(C)C)CC(C)(C)CC(C)(C)C` (stereo unspecified), “inactive”.
On the same count and under the same terms, then `Cc1cccc(C)c1C`, with “inactive”; and `COc1c(Cl)c(Cl)c(Cl)c(Cl)c1Cl`, with “inactive”.
`Cc1c(N(C)C)c(=O)n(-c2ccccc2)n1C`: the molecule was classed as inactive.
Still for that read-out and setting: then `CC(C)=CCC[C@H](C)CC=O`, with “inactive”.
Consider `O=C1c2ccccc2C(=O)N1SC1CCCCC1`, for which the concentration at half-maximal activity (AC50) (in general, the concentration giving half of the maximal activity seen) is 169 µM (active).
For `CCCCC/C=C/C=C/C=O`, the molecule was called inactive.
On the same count and under the same terms, to `CCCCNC(=O)NS(=O)(=O)c1ccc(C)cc1` belongs “inactive”; to `CC(=O)C(C)=O`, “inactive”; to `O=C(O)c1snc(Cl)c1Cl`, “inactive”.
On the same count and under the same terms, then `NCCOCCO`, with “inactive”; and `CC(=O)O[C@]1(C(C)=O)CC[C@H]2[C@@H]3C[C@H](C)C4=CC(=O)CC[C@]4(C)[C@H]3CC[C@@]21C`, with “inactive”.
The same measure, in the same setting: to `COc1cccc(OC)c1` belongs “inactive”.
Take `C=C(C)C(=O)OCCOC(=O)CC(C)=O`: the molecule was classed as inactive.

The next test is described as follows: ATG_ISRE_CIS: Attagene CIS-FACTORIAL HepG2 Assay for human Interferon Regulatory Factor 1 (IRF1) binding to an Interferon-Stimulated Response Element (ISRE) (AID 2282948). To be noted: HepG2 ISRE cis-reporter (Attagene), mRNA transcription readout; actives raise or lower the signal. In short, it runs like this:
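Endogenous transcription factor activity read as reporter transcript abundance via RT-PCR and capillary electrophoresis. HepG2 cells transiently transfected, 24 h chemical exposure. Gain or loss fitted against DMSO baseline.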
`O=C1O[C@@H]2[C@@H](O)[C@H](O)O[C@@H]2[C@H]1O`: the molecule was called inactive.
Same read-out and setting: then `NCCCN1CCOCC1`, with “inactive”; and `CCCCCCCCCCCCCC(=O)O`, with “inactive”.
On the same count and under the same terms, to `CCCC(=O)C(C)=O` belongs “inactive”; to `COC(=O)c1ccc(C)cc1`, “inactive”.
On to `CNC(=O)Oc1ccc2c(c1)[C@]1(C)CCN(C)[C@@H]1N2C`, for which the outcome was inactive.
On to `BrC1CCC(Br)C(Br)CCC(Br)C(Br)CCC1Br` (stereo unspecified), for which the half-maximal activity concentration (AC50) is 87 µM (active).
As to `CC1CCC(C(C)(C)O)CC1` (stereo unspecified), the result was inactive.
The same measure, in the same setting: to `CC1CCC2CC1C2(C)C` (stereo unspecified) belongs “inactive”.
With `CCCC(=O)c1cc(O)c(O)cc1O`, the result was inactive.
Regarding `COC(=O)C1=C(C)NC(C)=C(C(=O)OCCN(C)Cc2ccccc2)C1c1cccc([N+](=O)[O-])c1` (stereo unspecified), the AC50 is 26.2 µM (active).
With `C[Si](O[Si](C)(C)C)O[Si](C)(C)C`, the result was inactive.
For `C=CCOC(=O)CCC1CCCCC1`, the result was inactive.
On the same count and under the same terms, to `O=Cc1ccc(F)cc1` belongs “inactive”; to `O=C(O)CCCCCCCCCCC(=O)O`, “inactive”.
On the same count and under the same terms, to `CC(CCO)CCc1ccccc1` (stereo unspecified) belongs “inactive”; to `CC1=CCC2C(C1)C2(C)C` (stereo unspecified), “inactive”.
Still for that read-out and setting: then `COC(C(=O)O)c1ccccc1` (stereo unspecified), with “inactive”; and `OCc1cccnc1`, with “inactive”.
As for `Clc1cccc(Cl)n1`, the result was inactive.
Same read-out and setting: then `COc1ccc(OC)c(OC)c1`, with “inactive”; and `CC(C)=CCCC(C)CC=O` (stereo unspecified), with “inactive”.
Same read-out and setting: to `CC(C)(Oc1ccc(CCNC(=O)c2ccc(Cl)cc2)cc1)C(=O)O` belongs “inactive”; to `Nc1ccc(F)c([N+](=O)[O-])c1`, “inactive”.
The same measure, in the same setting: then `CC(CC(C)(C)C)CC(C)(C)CC(C)(C)C` (stereo unspecified), with “inactive”; and `Cc1cccc(C)c1C`, with “inactive”; and `COc1c(Cl)c(Cl)c(Cl)c(Cl)c1Cl`, with “inactive”.
For `Cc1c(N(C)C)c(=O)n(-c2ccccc2)n1C`, the outcome was inactive.
`CC(C)=CCC[C@H](C)CC=O`: the molecule was classed as inactive.
With `O=C1c2ccccc2C(=O)N1SC1CCCCC1`, the molecule was classed as inactive.
As for `CCCCC/C=C/C=C/C=O`, the molecule was called inactive.
On the same count and under the same terms, to `CCCCNC(=O)NS(=O)(=O)c1ccc(C)cc1` belongs “inactive”.
Same read-out and setting: to `CC(=O)C(C)=O` belongs “inactive”.
With `O=C(O)c1snc(Cl)c1Cl`, the half-maximal activity concentration (AC50) was 136 µM (active).
As to `NCCOCCO`, the molecule was called inactive.
With `CC(=O)O[C@]1(C(C)=O)CC[C@H]2[C@@H]3C[C@H](C)C4=CC(=O)CC[C@]4(C)[C@H]3CC[C@@]21C`, the AC50 was 67.1 µM (active).
On to `COc1cccc(OC)c1`, for which the result was inactive.
Regarding `C=C(C)C(=O)OCCOC(=O)CC(C)=O`, the outcome was inactive.

The values are drawn from PubChem BioAssay (EPA / NIEHS).
